High-throughput results: PubChem, National Center for Advancing Translational Sciences (NCATS)
Sampled rows, rich in hits. Any-hit rate of the full collection: about 1.2%.
aGal spleen mod: inhibits or activates alpha-galactosidase in human spleen homogenate. P06280. 240,000 compounds, 0.008% hits. Potency, µM (highest dose often 80 µM), hits mostly inhibitors. human spleen homogenate, 4MU-alpha-Gal fluorescence, 40 min
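qHTS titration in buffer at pH 5.0. Alpha-galactosidase activity in spleen homogenate was measured via 4-methylumbelliferone release from 1 mM fluorogenic substrate after 40 min at 37C and a pH 10 stop. AC50 came from Hill fits of control-normalized data.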
HTT cytoprotect: cytoprotection in Huntington HTT-Q103 PC12 cell model; PC12 HTT-Q103 induced, cytoprotection, ATP luminescence, 40 h; Potency, µM (doses to about 56.4 µM), actives largely listed as activators; 230,000 compounds, 0.14% hits; AID 1471; also: nearly all actives have a fitted effect of over 45% in size
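Compounds added alongside 100 nM tebufenozide, which induces toxic Q103 huntingtin exon 1-GFP in stable PC12 cells; surviving cells quantified by luminescent ATP measurement. Medium: phenol red-free DMEM, 5% equine and 5% calf serum.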
PKM2 act: increases activity of human pyruvate kinase M2; P14618; purified PKM2, Kinase-Glo ATP luminescence, activation; response scale: 0% is enzyme alone, no compound; Potency, µM (highest dose often 57.5 µM), most hits filed as activators; 260,000 compounds, 0.34% hits; also: nearly all actives have a fitted effect of over 55% in size
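Purified hPK-M2 (>95% pure) converted ADP (0.1 mM final) to ATP with 0.5 mM PEP in 50 mM imidazole pH7.2, KCl, MgCl2, Tween 20, BSA; 1 h at room temperature. ATP detected by Kinase-Glo luminescence.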
GLA inh pH 4.5: alpha-galactosidase A (human) inhibition, pH 4.5. purified enzyme, 4-MU-alpha-Gal fluorescence, pH 4.5. activity change, negative = inhibition, % at 105 µM. 230,000 tested, under 10 active. AID 1467
Target sequence (P06280 whole entry, looked up): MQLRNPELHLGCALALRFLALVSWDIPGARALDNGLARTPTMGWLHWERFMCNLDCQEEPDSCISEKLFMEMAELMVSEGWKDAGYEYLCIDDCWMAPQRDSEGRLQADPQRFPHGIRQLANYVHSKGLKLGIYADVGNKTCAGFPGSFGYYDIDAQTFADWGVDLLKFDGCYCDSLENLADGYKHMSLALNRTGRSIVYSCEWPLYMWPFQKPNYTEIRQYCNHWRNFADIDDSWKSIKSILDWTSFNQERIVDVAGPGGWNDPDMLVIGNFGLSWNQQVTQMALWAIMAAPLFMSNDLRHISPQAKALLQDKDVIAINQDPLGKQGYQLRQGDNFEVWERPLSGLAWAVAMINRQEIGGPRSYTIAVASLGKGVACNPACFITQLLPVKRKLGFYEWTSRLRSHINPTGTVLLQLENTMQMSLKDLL
HTT aggregate: inhibitors of mutant huntingtin aggregate formation in PC12 cells. PC12 HttQ103-GFP aggregates, Acumen cytometry, 40 h. Potency, µM (series often up to 46.1 µM), hits mostly inhibitors. 220,000 compounds, 1.1% hits; also: nearly all actives have a fitted effect of over 60% in size
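PC12 cells stably carrying ecdysone-inducible HTT exon 1 Q103–GFP were induced with tebufenozide (100 nM final) and treated with library compounds in titration. GFP aggregates in lysates were counted by laser scanning cytometry.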
Large screens that a line does not name were inactive. Calls follow the shape of the dose curve; as a rule, active = well fitted curve in the direction sought with a large enough effect; inconclusive = small, poorly fitted or top-dose-only effect, or another doubt; inactive = no such curve, though single readings can be large; an effect the other way counts as inactive or inconclusive.

CCCc1c(C)nc2ccccc2c1SCCC#N	HTT aggregate 3.2µM
CCC(=O)NC(c1ccc(C)cc1)c1ccc2cccnc2c1O (configuration not stated)	none (no result: aGal spleen mod, HTT cytoprotect, GLA inh pH 4.5, HTT aggregate)
CN1/C(=C/c2cc[n+](C)c3ccccc23)C=Cc2ccccc21	HTT aggregate 2.51µM
O=[N+]([O-])c1ccc(NN=C2c3ccccc3Cc3ccccc32)c([N+](=O)[O-])c1	none (no result: aGal spleen mod, PKM2 act, GLA inh pH 4.5, HTT aggregate)
COC(=O)N/N=C(\C)c1ccc2ccccc2c1OC(F)F	HTT cytoprotect 0.79µM, HTT aggregate inconclusive
Cc1ccc(NS(=O)(=O)c2ccc3c(c2)oc(=O)n3C)cc1	none (no result: aGal spleen mod, HTT cytoprotect, GLA inh pH 4.5, HTT aggregate)
NC(=O)COC(=O)CCSc1ccc(Cl)cc1	HTT cytoprotect 14µM, PKM2 act inconclusive, HTT aggregate inconclusive
CCCCCSc1nnc(-c2ccccc2N)c(=O)[nH]1	none (no result: HTT cytoprotect)
COC(=O)C1=C(C)NC(C)=C(C(=O)OC)C1c1ccc(NC(C)=O)cc1	HTT aggregate 3.2µM
COc1cc(/C=C2/SC(=O)NC2=O)ccc1OC(=O)c1ccco1	none (no result: aGal spleen mod, HTT cytoprotect, GLA inh pH 4.5, HTT aggregate)
O=C1CC(c2ccco2)CC2=C1C(c1ccccc1)n1nc(C(F)(F)F)nc1N2 (configuration not stated)	PKM2 act 4.5µM
CCCCCSc1nnc(-c2ccccc2NC(C)=O)c(=O)[nH]1	HTT cytoprotect 2.8µM
CCOc1cc(/C=C2/SC(=S)NC2=O)ccc1OC(=O)c1ccco1	HTT aggregate 14µM
Cc1ccc(C)c(NC(=O)c2cnn3ccccc23)c1	HTT aggregate 12.6µM
C(=N\Nc1nc(-c2cccnc2)nc2ccccc12)/c1ccccc1	none
Cc1ccccc1C(=O)Nc1nnc(-c2ccc(F)cc2)o1	HTT aggregate 10µM
CS(=O)(=O)c1nc(-c2cccs2)cc(C(F)(F)F)n1	HTT aggregate 7.08µM
O=C(O)CCCCCC[C@@H]1C(=O)NC(=O)N1CC[C@@H](O)C1CCCCC1	none (no result: aGal spleen mod, PKM2 act, GLA inh pH 4.5, HTT aggregate)
Cc1onc(-c2ccccc2)c1CNS(=O)(=O)c1cccc(Cl)c1	PKM2 act 32µM
COc1ccc(S(=O)(=O)NCc2c(-c3ccccc3)noc2C)c(OC)c1	PKM2 act 28µM
O=C(c1ccncc1)N1CCC2(CC1)CCN(c1ccccn1)CC2	none (no result: PKM2 act, GLA inh pH 4.5, HTT aggregate)
CN(c1ccccc1)S(=O)(=O)c1ccc(C(=O)NCc2cccs2)cc1	none
CCOc1ccc2c(c1)sc1nc(C(=O)OC)cc(=O)n12	none (no result: aGal spleen mod, PKM2 act, GLA inh pH 4.5, HTT aggregate)
Cc1nc2ccccc2n1-c1nc(-c2ccco2)cc(C(F)(F)F)n1	HTT aggregate 3.2µM
Cc1ccc(C(C(=O)NC2CCCC2)N(C(=O)Cc2cccs2)c2ccc(C)c(C)c2)o1 (configuration not stated)	HTT aggregate 20µM
O=C(NCCCc1ccccc1)c1ccccc1O	HTT aggregate 10µM
O=C(c1ccco1)N1CCC2(CC1)CN(C(c1ccccc1)c1ccccc1)C2	none (no result: PKM2 act, GLA inh pH 4.5, HTT aggregate)
CC1=C(CO)C(=O)OC([C@@H](C)C2CC[C@H]3C4C[C@H]5O[C@]56[C@@H](O)C=CC(=O)[C@]6(C)C4CC[C@]23C)C1 (some centres not stated)	HTT cytoprotect 3.55µM, HTT aggregate inconclusive
Cc1ccc(S(=O)(=O)N2CCN(C(=O)Cc3ccc4c(c3)OCCO4)CC2)cc1C	PKM2 act 3.16µM
COc1ccc(C(=O)[C@]2(C)C=C(c3ccc(OC)cc3)[C@H](C)C2)cc1	HTT cytoprotect 35µM (no result: PKM2 act, HTT aggregate)
CCC1CCCCN1S(=O)(=O)c1ccc(C(=O)Nc2nnc(-c3cccs3)o2)cc1 (configuration not stated)	HTT aggregate 11.2µM
Cc1[nH]c2ccccc2c1/C=C/C(=O)c1ccncc1	HTT cytoprotect 4µM
COc1ccc(C(=O)C(C)N(C(=O)c2ccc(Cl)cc2Cl)N2C(=O)C3C4C=CC(C4)C3C2=O)cc1 (configuration not stated)	none
O=C1CC(=O)N(CCNc2ncc(C(F)(F)F)cc2Cl)C(=O)N1	none
CN1CCN(S(=O)(=O)c2cccc(C(=O)N(c3ccccn3)C3CCCCC3)c2)CC1	none
COc1ccccc1NC(=S)NC(=O)c1ccc(-c2ccc(Cl)cc2)o1	none
Cc1ccc(-c2noc(CSc3nnc(Cc4ccccc4)n3-c3ccc(Cl)cc3)n2)cc1	HTT aggregate 15.8µM
NCCc1nc(-c2nc(C(=O)O)cs2)cs1	none (no result: aGal spleen mod, PKM2 act, GLA inh pH 4.5, HTT aggregate)
COc1cc(C2CC(=O)Oc3ccc(O)cc32)cc(OC)c1OC (configuration not stated)	none (no result: PKM2 act, HTT aggregate)
O=C(c1cccc(S(=O)(=O)N2CCCC2)c1)c1cccc(S(=O)(=O)N2CCCC2)c1	HTT aggregate 11µM
Cc1ccc(C)c(N(C(=O)Cc2cccs2)C(C(=O)NC2CCCC2)c2ccc(C)o2)c1 (configuration not stated)	none
CO/N=C(\C(=O)N[C@@H]1C(=O)N2C(C(=O)[O-])=C(C[n+]3cccc4c3CCC4)CS[C@H]12)c1csc(N)n1	none (no result: aGal spleen mod, PKM2 act, GLA inh pH 4.5)
